High-throughput results: PubChem BioAssay, National Center for Advancing Translational Sciences (NCATS)
Sampled rows, rich in hits. Any-hit rate of the full collection: about 19%.
HT1080-NT tox: kills 2HG-producing HT-1080-NT fibrosarcoma cells; HT-1080-NT fibrosarcoma viability, CellTiter-Glo ATP luminescence, 48 h; Potency, µM (doses to about 46.1 µM), hits mostly cytotoxic; actives 1.6% (n = 360,000); AID 686970;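 also: NT is the 2HG producing partner of a matched IDH1 knockdown line; nearly all actives have a fitted effect of over 55% in size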
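Viability of the 2HG-overproducing fibrosarcoma line after 48 hours of compound exposure at 37 degrees C was determined by luminescence with CellTiter-Glo, and concentration-effect curves were then fitted and categorized.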
TDP1 cell noCPT: qHTS for Inhibitors of human tyrosyl-DNA phosphodiesterase 1 (TDP1): qHTS in cells in absence of CPT; DT40 Tdp1-/- hTDP1 cells, no CPT, ATP luminescence, 48 h; Potency, µM (series often up to 46.2 µM), actives largely listed as inhibitors; actives 15% (n = 420,000); AID 686978, 2013; also: nearly all actives have a fitted effect of over 55% in size
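No-CPT arm: Tdp1-/-;hTDP1 DT40 cells (400/well) plus compounds, incubated ≥48 hr at 37 °C. Readout CellTiter-Glo luminescence.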
TDP1 cell CPT: DT40-hTDP1 cell growth loss with CPT. actives 12% (n = 420,000). Potency, µM (titrated, usually from 46.2 µM), most hits filed as inhibitors. chicken DT40 Tdp1-/-;hTDP1 cells + 20 nM CPT, ATP luminescence, 48 h; also: nearly all actives have a fitted effect of over 55% in size
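Cell growth measured by CellTiter-Glo luminescence after a minimum 48 h, 37 C compound exposure with 20 nM CPT in Tdp1-knockout DT40 cells stably expressing hTDP1, seeded 400/well; qHTS titration format.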
HT1080 IDH1KD tx: toxicity to HT-1080 IDH1 knockdown cells (counter line); actives 2% (n = 360,000); HT-1080 IDH1 knockdown viability, ATP luminescence, 48 h; Potency, µM (doses to about 46.1 µM), hits mostly cytotoxic; AID 686971
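After a 2 h attachment period, IDH1KD HT-1080 cells took pin-transferred compound for 48 h at 37 °C; ATP-based luminescence after 10 min room-temperature reagent incubation reported viability.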
IL1B secr inh: inflammasome signaling inhibition, IL-1 beta readout; actives 4.7% (n = 360,000); activity change, % at 57.5 µM; THP-1 LPS/ATP IL-1B secretion, AlphaLISA, 16 h; hits give low values; in the data active = activity change below about -50%; inconclusive = mostly about -30% to -49%
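THP-1 cells pretreated 1 hr with compounds (up to 57.5 uM final), then stimulated with LPS (250 ng/mL final) plus ATP (1.25 mM final); secreted IL-1B measured by AlphaLISA after 16 hr, decreased signal indicating inhibition.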
ELG1 repair inh: inhibitors of ELG1-dependent DNA repair in HEK293T cells; Potency, µM (series often up to 46.1 µM), actives largely listed as inhibitors; HEK293T ELG1-luciferase reporter, luminescence, 16 h; DNA damage induced by 5-fluorouridine; actives 2.3% (n = 330,000); AID 504467; also: nearly all actives have a fitted effect of over 55% in size
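HEK293T cells expressing luciferase-tagged ELG1 (2,000/well) received 5-Fluorouridine plus compound or DMSO for 16 hr at 37 °C. Luciferase was read by ONE-Glo luminescence after 30 min at room temperature.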
Each line names hits and unclear results; the compound was inactive in the other large screens. Unless noted, calls follow the shape of the dose curve; as a rule, active = well fitted curve in the direction sought with a large enough effect; inconclusive = small, poorly fitted or top-dose-only effect, or another doubt; inactive = no such curve, though single readings can be large; an effect the other way counts as inactive or inconclusive.

COc1ccc(NC(=O)C2CC(=O)N(c3ccccc3Cl)C2)c(OC)c1 (stereo not drawn)	none
CCOC(=O)C1CCCN(C(=O)c2ccc3c(c2)N(C)C(=O)/C(=C/c2ccccc2Cl)S3)C1 (stereo not drawn)	TDP1 cell noCPT 18µM, TDP1 cell CPT inconclusive, IL1B secr inh -68, ELG1 repair inh 15µM
CC(C)OC(=O)c1c(N)n(CCCN2CCOCC2)c2nc3ccccc3nc12	none
Cc1cc(NC(=O)Nc2ccccc2Cl)no1	ELG1 repair inh inconclusive
CCn1cc(C(=O)O)c(=O)c2cc(F)c(N3CCN(C(=S)Nc4ccccc4OC)CC3)cc21	TDP1 cell noCPT inconclusive
Oc1c(C2=NCCNC(C(F)(F)F)=C2)ccc2ccccc12	HT1080-NT tox inconclusive, HT1080 IDH1KD tx inconclusive, IL1B secr inh -109, ELG1 repair inh inconclusive
CC(C)COc1ccc(C(=O)OCCN2CCCCC2)cc1	HT1080-NT tox inconclusive
C[C@H](CO)N1C[C@H](C)[C@@H](CN(C)Cc2ccc(C(=O)O)cc2)OCc2cnnn2CCCC1=O	none (no result: ELG1 repair inh)
Cc1ccc(C2(C)NC(=O)N(CC(=O)Nc3ccc(-c4nc5ccc(C)cc5s4)cc3)C2=O)cc1 (stereo not drawn)	TDP1 cell noCPT 10.3µM, TDP1 cell CPT inconclusive, HT1080 IDH1KD tx inconclusive, ELG1 repair inh inconclusive
Cc1ccc(C(=O)CNc2ccc(C)c(Cl)c2)cc1	TDP1 cell CPT inconclusive, ELG1 repair inh inconclusive
Cc1cc(=O)n(Cc2ccc(Cl)cc2)c2c1c(C)nn2-c1ccccc1	none (no result: HT1080-NT tox, HT1080 IDH1KD tx, IL1B secr inh, ELG1 repair inh)
CCCCNC(=O)/C(C#N)=C/c1ccc(-c2ccc(S(=O)(=O)N3CCOCC3)cc2)o1	TDP1 cell noCPT 10.3µM, TDP1 cell CPT 7.31µM
COc1ccc(NC(=O)N2CC3(CCN(C(=O)c4ccco4)CC3)C2)cc1	none (no result: HT1080-NT tox, HT1080 IDH1KD tx, IL1B secr inh, ELG1 repair inh)
CCn1cc(C(=O)O)c(=O)c2cc(F)c(N3CCN(C(=S)NC(=O)c4c(OC)cccc4OC)CC3)cc21	TDP1 cell noCPT 26µM, TDP1 cell CPT 18µM, IL1B secr inh inconclusive
CCOC(=O)Cn1c(C)cc(COC)c(C#N)c1=O	TDP1 cell noCPT 5.2µM, ELG1 repair inh inconclusive
Cc1ccn2c(NC3CCCC3)c(-c3cccs3)nc2c1	TDP1 cell noCPT 23.1µM, TDP1 cell CPT 14.6µM, ELG1 repair inh inconclusive
COc1ccc(CN2CCNC(=O)C2CC(=O)N(C)CCC2CCOCC2)c(OC)c1 (stereo not drawn)	none
c1cc[n+](CCCC[n+]2ccccc2)cc1	none
COc1cc(OC)cc(-c2c(-c3ccc(C(C)=O)cc3)c3cc(-c4cccc5[nH]ccc45)ccc3n2C)c1	TDP1 cell CPT inconclusive
CCCCNc1nc(-c2ccccc2)c(C(=O)OCC)cc1C#N	HT1080-NT tox inconclusive, TDP1 cell noCPT 23µM, TDP1 cell CPT inconclusive, HT1080 IDH1KD tx inconclusive
N#CN1CCC(NS(=O)(=O)c2ccc(C(F)(F)F)cc2)CC1	none (no result: HT1080-NT tox, TDP1 cell noCPT, TDP1 cell CPT, HT1080 IDH1KD tx, IL1B secr inh)
CCN(CC)CCCN(C(=O)c1ccc(Br)cc1)c1nc(-c2ccc(OC)cc2)cs1	HT1080-NT tox inconclusive, TDP1 cell noCPT inconclusive, HT1080 IDH1KD tx inconclusive, IL1B secr inh -81.5
CC[n+]1c(C=C2C=C(C)OC(C)=C2)sc2ccccc21	HT1080-NT tox inconclusive, TDP1 cell noCPT 0.0326µM, TDP1 cell CPT 0.0052µM, HT1080 IDH1KD tx inconclusive, IL1B secr inh -94.8, ELG1 repair inh inconclusive
CCCCN(CCCC)c1nc(OC)nc(-n2nnc(C(C)=O)c2C)n1	TDP1 cell noCPT inconclusive, TDP1 cell CPT 23µM, ELG1 repair inh inconclusive
COc1ccc(C(=O)C2CCCN(Cc3cccn3-c3cccnc3)C2)cc1OC (stereo not drawn)	TDP1 cell noCPT 15µM, TDP1 cell CPT 16µM
COc1cc(C(C)=O)ccc1OCC(=O)Nc1ccc(S(=O)(=O)N2CCCCC2)cc1	TDP1 cell noCPT 0.46µM (no result: ELG1 repair inh)
COc1ccc(CNC(=O)CN(c2ccccc2OC)S(=O)(=O)c2cccs2)cc1	TDP1 cell noCPT inconclusive, TDP1 cell CPT 16µM, ELG1 repair inh inconclusive
CC1CCCN(c2sc(S(C)(=O)=O)nc2S(=O)(=O)c2ccc(Cl)cc2)C1 (stereo not drawn)	TDP1 cell noCPT inconclusive, TDP1 cell CPT inconclusive, IL1B secr inh -71
CS(=O)(=O)Nc1cccc(-c2ccc3ncnc(NC4CCNCC4)c3c2)c1	none (no result: HT1080-NT tox, HT1080 IDH1KD tx, IL1B secr inh, ELG1 repair inh)
COC(=O)c1ccccc1NC(=O)c1c(C)oc2ncn(C)c(=O)c12	none (no result: HT1080-NT tox, HT1080 IDH1KD tx, IL1B secr inh, ELG1 repair inh)
COc1ccc(NC(=O)C2CCC(CNS(=O)(=O)c3ccc4c(c3)C(C)(C)C(=O)N4C)CC2)cc1 (stereo not drawn)	none (no result: HT1080-NT tox, HT1080 IDH1KD tx, IL1B secr inh, ELG1 repair inh)
COC(=O)c1cccc(CN2C(=O)C(C)Sc3cc(Cl)ccc32)c1 (stereo not drawn)	HT1080-NT tox inconclusive, TDP1 cell noCPT inconclusive, TDP1 cell CPT inconclusive, HT1080 IDH1KD tx inconclusive (no result: ELG1 repair inh)
COc1cccc(-c2cnc(C(O)c3cccc(F)c3)[nH]2)c1 (stereo not drawn)	TDP1 cell CPT inconclusive (no result: ELG1 repair inh)
C=CCn1nc(C(=O)Nc2ccc(OC)cc2)cc1-c1sc(NC(=O)c2ccccc2)nc1C	TDP1 cell noCPT inconclusive, TDP1 cell CPT 18µM (no result: ELG1 repair inh)
COc1ccc(CCNS(=O)(=O)c2cccs2)cc1	none
Cc1ccccc1OCC(=O)Nc1ccccc1N1CCCCC1	TDP1 cell noCPT 20.6µM, TDP1 cell CPT inconclusive, HT1080 IDH1KD tx inconclusive, ELG1 repair inh inconclusive
COc1ccc(/C=C/c2cc(=O)c3cc(Cl)ccc3o2)cc1	TDP1 cell noCPT 21µM, TDP1 cell CPT inconclusive, ELG1 repair inh inconclusive
